Source: PubChem BioAssay
Unmarked numbers belong to inactive results. The rule behind the calls is not given here.

Target: Pantothenate synthetase (Mycobacterium tuberculosis (strain ATCC 25618 / H37Rv)) (UniProt P9WIL5)
Test: Coupled enzyme confirmation of inhibitors against recombinant Mtb PanC (AID 375);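 note: 0% = full reaction with vehicle and 100% = no enzyme background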
Conditions: coupled enzyme assay; at 10 µM, stronger effect = higher value

Pantothenate synthetase (Mycobacterium tuberculosis (strain ATCC 25618 / H37Rv)), sequence (P9WIL5 whole entry, looked up): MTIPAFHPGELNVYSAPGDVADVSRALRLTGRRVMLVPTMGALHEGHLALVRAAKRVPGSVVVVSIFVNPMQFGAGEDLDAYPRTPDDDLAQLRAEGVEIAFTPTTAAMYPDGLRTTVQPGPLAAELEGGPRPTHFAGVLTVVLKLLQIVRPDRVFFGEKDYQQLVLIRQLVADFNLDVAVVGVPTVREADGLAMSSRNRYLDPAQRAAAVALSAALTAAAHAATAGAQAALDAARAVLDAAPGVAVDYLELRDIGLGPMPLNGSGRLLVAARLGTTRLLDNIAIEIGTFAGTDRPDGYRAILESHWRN

SMILES | inhibition [%]
NC(Cc1ccc(Oc2ccc(O)cc2)cc1)C(=O)O (stereo not given) | 0
Cc1cc(C(=O)Nc2c(F)cc(F)cc2Br)no1 | 0
Cc1ccc(-c2nnc(N3CCN(C(=O)CN4C(=O)c5ccccc5C4=O)CC3)c3ccccc23)cc1 | 0
COC(=O)Cn1cc(C(=O)c2cccs2)c2ccccc21 | 0
Cc1ccc(OCCC(=O)OCC(=O)C(C)(C)C)cc1 | 8
